According to the antibiotic and cytotoxicity screens of Wong et al. (2023):
Among all 39,000 compounds or so, about 3,300 (8.5%) were called active. What follows is part of a selection rich in actives, with near analogues and random picks from the rest.

The compounds below were run on HepG2 (assay: cytotoxicity call (relative viability < 0.9)). Settings: 10 µM.

Q: For `CC(C)NC(=O)Nc1ccc2c(c1)C(=O)N([C@@H](C)CO)C[C@H](C)[C@H](CN(C)Cc1ccc(C(F)(F)F)cc1)OCCCC[C@H](C)O2`, which cytotoxicity call is on record?
A: inactive

Q: For `C[C@@H]1CCCCO[C@@H](CN(C)Cc2ccc(Cl)c(Cl)c2)[C@@H](C)CN([C@H](C)CO)C(=O)c2cc(NC(=O)CCCN(C)C)ccc2O1`, which cytotoxicity call is on record?
A: active

Q: With `CSc1nc(=O)c(CCO)c(C)[nH]1` as the compound, how does the cytotoxicity call read?
A: inactive

Q: `C[C@@H]1CN([C@H](C)CO)C(=O)c2cc(NC(=O)Nc3ccccc3)ccc2O[C@@H]1CN(C)Cc1ccc(C(F)(F)F)cc1` was tested. Which cytotoxicity call did it give?
A: inactive

Q: `O=C1CN(S(=O)(=O)Cc2ccccc2)C[C@@H]2[C@H](c3ccc(C#Cc4cccc(F)c4)cc3)[C@@H](CO)N12` was tested. Which cytotoxicity call did it give?
A: inactive

Q: For `CCOC(=O)c1c(C)cc(O)cc1O`, which cytotoxicity call is on record?
A: inactive

Q: How did the cytotoxicity call turn out when `C=CC[C@H](CC(=O)N(CCO)Cc1ccccc1)C(=O)N[C@@H](COC(=O)[C@H](CC=C)CC(=O)OC(C)(C)C)Cc1c[nH]c2ccccc12` was run?
A: inactive

Q: Which cytotoxicity call does the source give for `C=CC(C)(O)CCC=C(C)CCC=C(C)C` (centres undefined) here?
A: active

Q: With `COc1ccc(S(=O)(=O)N(C)C[C@@H]2OCCCC[C@H](C)Oc3ccc(NC(=O)Nc4c(C)noc4C)cc3C(=O)N([C@@H](C)CO)C[C@@H]2C)cc1` as the compound, how does the cytotoxicity call read?
A: inactive

Q: With `COc1ccc(S(=O)(=O)Nc2ccc3c(c2)CC(=O)N([C@H](C)CO)C[C@H](C)[C@@H](CN(C)Cc2ccc(-c4ccccc4)cc2)O3)cc1` as the compound, how does the cytotoxicity call read?
A: inactive

Q: How did the cytotoxicity call turn out when `C[C@@H]1CN([C@@H](C)CO)C(=O)Cc2cc(NC(=O)C3CC3)ccc2O[C@@H]1CN(C)S(=O)(=O)c1cccs1` was run?
A: inactive

Q: With `COc1ccc(S(=O)(=O)N(C)C[C@H]2Oc3ccc(NC(=O)CCC(F)(F)F)cc3CC(=O)N([C@@H](C)CO)C[C@H]2C)cc1` as the compound, how does the cytotoxicity call read?
A: inactive

Q: Which cytotoxicity call does the source give for `CC(C)Oc1ccc(Cl)cc1CN` here?
A: inactive

Q: How did the cytotoxicity call turn out when `CCS(=O)(=O)Nc1ccc2c(c1)C(=O)N(C)[C@H]1CC[C@@H](CC(=O)NCc3ccccc3F)O[C@H]1CO2` was run?
A: inactive

Q: How did the cytotoxicity call turn out when `C[C@H]1CCCCO[C@H](CN(C)C(=O)Nc2cccc3ccccc23)[C@@H](C)CN([C@@H](C)CO)C(=O)c2cc(NC(=O)Nc3ccccc3)ccc2O1` was run?
A: inactive

Q: How did the cytotoxicity call turn out when `Cc1ccc(S(=O)(=O)N[C@@H](Cc2ccccc2)C(=O)NCCn2cc(CN3C(=O)COC[C@H]3c3ccccc3)nn2)cc1` was run?
A: inactive

Q: Which cytotoxicity call does the source give for `CO[C@H]1CN(C)C(=O)c2cc(NC(=O)CC(F)(F)F)ccc2OC[C@@H](C)N(S(=O)(=O)c2cn(C)cn2)C[C@H]1C` here?
A: inactive

Q: Which cytotoxicity call does the source give for `Cc1ccc(S(=O)(=O)N[C@@H]2CC[C@H](CCNC(=O)CN3CCOCC3)O[C@H]2CO)cc1` here?
A: inactive

Q: For `CNC[C@@H]1Oc2c(NS(=O)(=O)c3cn(C)cn3)cccc2C(=O)N([C@H](C)CO)C[C@@H]1C`, which cytotoxicity call is on record?
A: inactive

Q: Which cytotoxicity call does the source give for `COc1ccc([Si](C)(C)[C@@H]2[C@@H](CC(=O)N(CCO)Cc3ccccc3)O[C@]3(C(=O)N(C)c4c(Br)cc(C)cc43)[C@H]2C)cc1` here?
A: inactive

Q: Which cytotoxicity call does the source give for `O=C(c1ccc(S(=O)(=O)N2CCCCCC2)cc1)N(Cc1cccnc1)c1nc2c(F)cc(F)cc2s1` here?
A: inactive

Q: `Cc1ccc(S(=O)(=O)Nc2ccc3c(c2)C(=O)N([C@H](C)CO)C[C@@H](C)[C@@H](CN(C)Cc2ccc(Cl)c(Cl)c2)OCCCC[C@H](C)O3)cc1` was tested. Which cytotoxicity call did it give?
A: inactive

Q: `C[C@H]1CN([C@@H](C)CO)C(=O)Cc2cc(NC(=O)Nc3cccc4ccccc34)ccc2O[C@@H]1CN(C)CC1CCCCC1` was tested. Which cytotoxicity call did it give?
A: active

Q: With `O=C(NO)c1ccc(C(=O)N/N=C/c2cccc(B(O)O)c2)cc1` as the compound, how does the cytotoxicity call read?
A: inactive

Q: For `C[C@H](CO)N1C[C@H](C)[C@H](CN(C)Cc2ccc(Cl)c(Cl)c2)Oc2c(NC(=O)Nc3ccc(C(F)(F)F)cc3)cccc2C1=O`, which cytotoxicity call is on record?
A: inactive

Q: For `C[C@@H]1CCCCO[C@@H](CN(C)CC2CC2)[C@H](C)CN([C@H](C)CO)C(=O)c2cc(NC(=O)CCC(F)(F)F)ccc2O1`, which cytotoxicity call is on record?
A: inactive

Q: With `C[C@@H]1CN([C@@H](C)CO)C(=O)Cc2cc(NC(=O)Nc3cccc4ccccc34)ccc2O[C@@H]1CN(C)Cc1ccc(Cl)c(Cl)c1` as the compound, how does the cytotoxicity call read?
A: active

Q: For `CC(C)NC(=O)N(C)C[C@@H]1Oc2ccc(NC(=O)Nc3ccc4c(c3)OCO4)cc2C(=O)N([C@@H](C)CO)C[C@@H]1C`, which cytotoxicity call is on record?
A: active

Q: How did the cytotoxicity call turn out when `C[C@H](CO)N1C[C@H](C)[C@H](CN(C)S(=O)(=O)c2ccccc2)Oc2ccc(NC(=O)c3ccncc3)cc2CC1=O` was run?
A: inactive

Q: Which cytotoxicity call does the source give for `C[C@@H]1CCCCO[C@@H](CN(C)C(=O)Cc2ccccc2)[C@H](C)CN([C@H](C)CO)C(=O)c2cc(NC(=O)Nc3ccccc3)ccc2O1` here?
A: inactive

Q: How did the cytotoxicity call turn out when `CNCCC(Oc1cccc2ccccc12)c1cccs1.Cl` (centres undefined) was run?
A: active

Q: How did the cytotoxicity call turn out when `COCC#Cc1ccc2c(c1)O[C@H](CN(C)C(=O)c1ccccc1)[C@H](C)CN([C@@H](C)CO)S2(=O)=O` was run?
A: inactive

Q: Which cytotoxicity call does the source give for `O=C(C[C@H]1CC[C@@H]2[C@H](COC[C@@H](O)CN2C(=O)Nc2cccc(F)c2)O1)NCCCN1CCOCC1` here?
A: inactive

Q: `COc1ccc(S(=O)(=O)N(C)C[C@@H]2OCCCC[C@H](C)Oc3ccc(NC(=O)Nc4ccc(C(F)(F)F)cc4)cc3C(=O)N([C@@H](C)CO)C[C@H]2C)cc1` was tested. Which cytotoxicity call did it give?
A: inactive

Q: `C[C@@H]1CN([C@H](C)CO)C(=O)c2cc(NC(=O)Cc3cn(C)c4ccccc34)ccc2O[C@H]1CN(C)Cc1ccc(C(F)(F)F)cc1` was tested. Which cytotoxicity call did it give?
A: inactive

Q: For `O=C(C[C@H]1CC[C@H]2[C@@H](COC[C@@H](O)CN2C(=O)Nc2ccc(F)cc2)O1)NCCCN1CCOCC1`, which cytotoxicity call is on record?
A: inactive

Q: `CN1CCN(C(=O)C[C@H]2CC[C@@H]3[C@@H](COc4ccc(NC(=O)c5cccs5)cc4C(=O)N3C)O2)CC1` was tested. Which cytotoxicity call did it give?
A: inactive

Q: For `C[C@H]1CN([C@@H](C)CO)C(=O)Cc2cc(NC(=O)c3ccncc3)ccc2O[C@@H]1CN(C)S(C)(=O)=O`, which cytotoxicity call is on record?
A: inactive

Q: How did the cytotoxicity call turn out when `Cc1ccc(S(=O)(=O)N(C)C[C@@H]2OCCCC[C@H](C)Oc3ccc(NC(=O)NC4CCCCC4)cc3C(=O)N([C@H](C)CO)C[C@@H]2C)cc1` was run?
A: inactive

Q: Which cytotoxicity call does the source give for `C[C@@H]1CN([C@@H](C)CO)C(=O)c2cccc(NC(=O)Nc3ccc(F)cc3)c2O[C@H]1CN(C)CC1CCCCC1` here?
A: inactive

Q: How did the cytotoxicity call turn out when `C[C@H](CO)N1C[C@H](C)[C@@H](CN(C)S(=O)(=O)c2cn(C)cn2)Oc2cc(C#Cc3ccc(F)cc3)ccc2S1(=O)=O` was run?
A: inactive

Q: `C[C@@H]1CCCCO[C@H](CN(C)C(=O)Nc2ccccc2)[C@@H](C)CN([C@@H](C)CO)C(=O)c2cc(NC(=O)c3ccccc3)ccc2O1` was tested. Which cytotoxicity call did it give?
A: inactive

Q: Which cytotoxicity call does the source give for `CC1(C)[C@H]2C[C@@H](O[C@H]3O[C@@H](CO)[C@@H](O)[C@@H](O)[C@@H]3O)[C@@]1(C)C[C@@H]2O` here?
A: inactive

Q: How did the cytotoxicity call turn out when `C[C@@H]1CN([C@H](C)CO)C(=O)c2cccc(NC(=O)c3nc4ccccc4s3)c2O[C@H]1CN(C)CC1CCCCC1` was run?
A: inactive

Q: `C[C@@H]1CN([C@@H](C)CO)C(=O)c2cc(NS(=O)(=O)c3cn(C)cn3)ccc2O[C@@H](C)CCCCO[C@@H]1CN(C)C(=O)Nc1cccc2ccccc12` was tested. Which cytotoxicity call did it give?
A: active

Q: Which cytotoxicity call does the source give for `C[C@H]1CN([C@@H](C)CO)S(=O)(=O)c2ccc(C#CC3CC3)cc2O[C@H]1CN(C)Cc1ccccc1F` here?
A: inactive

Q: For `O=C(C[C@@H]1C=C[C@H](NS(=O)(=O)c2ccccc2F)[C@H](CO)O1)NCCCN1CCOCC1`, which cytotoxicity call is on record?
A: inactive

Q: How did the cytotoxicity call turn out when `C[C@@H]1CN([C@@H](C)CO)S(=O)(=O)c2ccc(C#Cc3ccccc3F)cc2O[C@@H]1CN(C)C(=O)c1ccc2c(c1)OCO2` was run?
A: active

Q: `C[C@H]1CN([C@@H](C)CO)C(=O)c2cc(-c3ccncc3)cnc2O[C@@H]1CN(C)S(=O)(=O)c1ccc(F)cc1` was tested. Which cytotoxicity call did it give?
A: inactive

Q: How did the cytotoxicity call turn out when `N=C(N=C(N)N)N1CCOCC1` was run?
A: inactive

Q: `NCC[S@@](=O)c1c(-c2ccc(F)cc2)[nH]c2ccccc12` was tested. Which cytotoxicity call did it give?
A: inactive

Q: With `COc1ccc(NC(=O)Nc2cccc3c2O[C@@H](CN(C)Cc2ccc(Cl)c(Cl)c2)[C@@H](C)CN([C@H](C)CO)C3=O)cc1` as the compound, how does the cytotoxicity call read?
A: active

Q: How did the cytotoxicity call turn out when `CC(C)NC(=O)Nc1ccc2c(c1)C(=O)N([C@H](C)CO)C[C@H](C)[C@H](CN(C)S(C)(=O)=O)OCCCC[C@H](C)O2` was run?
A: inactive

Q: For `Nc1nnc(N[C@H]2CCCCNC2=O)[nH]1`, which cytotoxicity call is on record?
A: inactive

Q: Which cytotoxicity call does the source give for `C[C@H]1CN([C@@H](C)CO)C(=O)CCCn2nncc2CO[C@H]1CN(C)S(=O)(=O)c1ccc(Cl)cc1` here?
A: active

Q: For `C[C@@H]1CN([C@@H](C)CO)C(=O)c2cc(NS(=O)(=O)c3ccccc3)ccc2O[C@@H](C)CCCCO[C@@H]1CN(C)C(=O)Nc1ccc(C(F)(F)F)cc1`, which cytotoxicity call is on record?
A: inactive

Q: How did the cytotoxicity call turn out when `COc1ccc(S(=O)(=O)Nc2ccc3c(c2)C(=O)N([C@H](C)CO)C[C@@H](C)[C@@H](CN(C)C(=O)NC(C)C)O3)cc1` was run?
A: inactive

Q: With `C[C@H]1CN([C@@H](C)CO)C(=O)c2cc(NC(=O)c3ccncc3)ccc2O[C@H]1CN(C)Cc1ccc(C(=O)O)cc1` as the compound, how does the cytotoxicity call read?
A: inactive

Q: Which cytotoxicity call does the source give for `Cc1ccc(S(=O)(=O)N(C)C[C@@H]2Oc3ccc(N(C)C)cc3CC(=O)N([C@H](C)CO)C[C@@H]2C)cc1` here?
A: active

Q: Which cytotoxicity call does the source give for `CN1CCC[C@@H](CC2c3ccccc3Sc3ccccc32)C1` here?
A: active

Q: `CC(C)(C)[S@@](=O)N1Cc2cc(C(=O)NCc3ccc4c(c3)OCO4)nc(-c3cccc(-c4cccnc4)c3)c2[C@H]1CCO` was tested. Which cytotoxicity call did it give?
A: inactive

Q: Which cytotoxicity call does the source give for `COc1ccccc1CNC(=O)C[C@H]1C[C@@H]2c3cc(NC(=O)Nc4ccc(C(F)(F)F)cc4)ccc3O[C@@H]2[C@@H](CO)O1` here?
A: inactive

Q: For `C[C@@H]1CN([C@H](C)CO)S(=O)(=O)c2ccc(/C=C/c3ccccc3)cc2O[C@@H]1CN(C)C(=O)Nc1cc(F)ccc1F`, which cytotoxicity call is on record?
A: active

Q: Which cytotoxicity call does the source give for `C[C@@H]1CN([C@H](C)CO)C(=O)c2cccc(NS(=O)(=O)c3cccs3)c2O[C@@H]1CN(C)Cc1ccc(-c2ccccc2)cc1` here?
A: inactive

Q: Which cytotoxicity call does the source give for `C[C@H]1CN([C@@H](C)CO)C(=O)c2cccc(NC(=O)CCCCCC(=O)Nc3ccccc3N)c2O[C@H]1CN(C)CC1CCCCC1` here?
A: inactive
